High-throughput results from PubChem BioAssay.
Shown are actives, neighbours in structure and some others; about 3.5% of the full set was active somewhere.
MITF inh: blocks human microphthalmia-associated transcription factor; O75030; AlphaScreen MITF homodimerization, bead proximity signal; inhibition, % at 2.6 µM; 0.91% of 650,000 active; in the data active means inhibition above about 50%;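 further: 0% = vehicle wells with protein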
GPR151 ag: activators of human GPR151 | Q8TDV0 | PathHunter beta-arrestin GPR151 cells, luminescence | activation, % at 11.2 µM | 1% of 650,000 active | AID 1508602; in the data active means activation above about 4.9%;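 further: 0% = median of compound wells and 100% = cells with positive control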
TEAD-YAP inh: TEAD-YAP interaction inhibition. HEK-TIYL cells, TEAD-Gal4/YAP UAS-luciferase luminescence. inhibition, % at 9.12 µM. 1.4% of 640,000 active; in the data active means inhibition above about 32%;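 further: 0% = median of test compound wells and 100% = reference inhibitor wells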
FBW7 activator: human FBW7 E3 ligase activation, primary screen; Q969H0; AlphaScreen FBW7–phospho-cyclin E peptide binding, activator screen; normalized activity (activation), % at 26.1 µM; 0.13% of 650,000 active; AID 1259310; in the data active means normalized activity above about 1.9%;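 further: purified mutant Fbw7 with reduced substrate affinity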
Target sequence (Q969H0 whole entry, looked up): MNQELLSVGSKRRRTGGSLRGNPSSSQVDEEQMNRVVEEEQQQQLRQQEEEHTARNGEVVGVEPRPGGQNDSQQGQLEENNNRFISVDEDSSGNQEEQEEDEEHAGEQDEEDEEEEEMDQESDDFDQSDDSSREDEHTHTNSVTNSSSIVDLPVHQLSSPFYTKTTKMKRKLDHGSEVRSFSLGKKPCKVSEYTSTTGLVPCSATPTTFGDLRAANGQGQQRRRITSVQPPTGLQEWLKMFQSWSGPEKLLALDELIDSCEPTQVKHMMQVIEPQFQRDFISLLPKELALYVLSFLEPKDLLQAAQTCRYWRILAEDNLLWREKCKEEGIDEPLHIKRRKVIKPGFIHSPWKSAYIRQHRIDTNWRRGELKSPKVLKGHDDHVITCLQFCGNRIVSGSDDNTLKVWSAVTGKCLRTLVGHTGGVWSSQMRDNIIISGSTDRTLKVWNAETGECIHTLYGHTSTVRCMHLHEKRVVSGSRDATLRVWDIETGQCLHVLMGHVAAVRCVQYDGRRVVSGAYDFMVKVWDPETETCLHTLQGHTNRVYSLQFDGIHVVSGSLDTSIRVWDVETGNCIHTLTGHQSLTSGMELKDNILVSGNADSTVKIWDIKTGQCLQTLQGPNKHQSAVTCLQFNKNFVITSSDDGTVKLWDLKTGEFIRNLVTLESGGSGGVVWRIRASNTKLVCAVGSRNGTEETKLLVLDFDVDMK
Starred values were filed as active, the others as inactive.

SMILES	MITF inh	GPR151 ag	TEAD-YAP inh	FBW7 activator
CCCOc1ccc(C2Oc3ccc(Br)cc3C3CC(c4ccccc4)=NN32)cc1 (stereo not given)	8.3	-1.6	-55.7	0.2
Cc1cccc(NS(=O)(=O)c2cn(C)cn2)c1	-10.9	1.0	1.1	0.1
CCOC(=O)C1=C(C)NC2=C(C(=O)CC(c3ccco3)C2)C1c1cccs1 (stereo not given)	9.6	-1.2	63.1*	0.4
COc1ccccc1NC(=O)CSc1nc2ccccc2c(=O)n1CCc1ccc(OC)c(OC)c1	5.5	1.8	-5.2	-0.1
Cc1cc(NCc2ccccc2)nc(-c2cccc(N)c2)n1	1.1	-0.2	-32.2	0.0
NC(=O)Cn1cnc2scc(-c3cccc([N+](=O)[O-])c3)c2c1=O	-0.4	-0.3	-14.9	-0.1
COc1ccc(O)c(/C=N/NC(=O)c2cncc(Br)c2)c1	-41.3	-0.1	81.0*	-0.1
Cc1cnc(NCc2ccc3c(c2)OCO3)nc1Nc1ccc(N2CCOCC2)cc1	16.1	-0.6	42.2*	0.1
CN(C)c1cccc2c1C(=O)c1ccccc1C2=O	55.4*	1.8	2.0	-0.9
COCCn1c(SCC#N)nnc1-c1ccc(O)cc1	9.4	-0.3	6.4	0.3
CCc1ccc(NC(=O)CSc2nc3sc4c(c3c(=O)n2-c2ccccc2)CCC4)cc1	4.5	0.4	10.1	0.0
Cc1cc(/C=C(\C#N)C(=O)N2CCOCC2)c(C)n1-c1ccccc1	1.8	-3.3	71.3*	-0.2
COc1cccc(C2C(C#N)=C(N)Oc3ccc4ccccc4c32)c1 (stereo not given)	16.5	-0.5	50.1*	0.0
O=[N+]([O-])c1ccc(C2(O)CN(c3ccccc3)C3=[N+]2CCCCC3)cc1 (stereo not given)	-2.7	1.1	2.6	0.1
O=C(c1ncn[nH]1)N1CCN(c2ccc([N+](=O)[O-])c(NCc3ccc(Cl)cc3)c2)CC1	-332.6	-1.1	7.1	3.9*
c1ccc(OCCNc2ncnc3nc(-c4ccc(N5CCOCC5)nc4)[nH]c23)cc1	-2.8	-1.1	-19.0	10.9*
CC(C)(C)C(=O)Nc1ccc2oc(-c3cncc(Br)c3)nc2c1	7.5	1.5	34.7*	0.3
Cc1cc(C)cc(CN2CCN(c3ccc4c(c3)OCO4)C2=O)c1	13.4	-0.8	-10.4	-0.1
Cc1ncn(-c2ccc(Nc3nccc(Nc4cccc(N)c4)n3)cc2)n1	-1.0	-0.7	34.7*	-0.1
N#Cc1cc(-c2ccnc(Nc3ccc(CN4CCCCC4)cc3)n2)cc(N2CCOCC2)c1	0.8	0.3	36.3*	-0.1
CC(=O)Nc1ccc2nc(-c3ccc(OC(C)=O)cc3)sc2c1	-4.0	-0.4	78.1*	-0.2
O=C(NCc1cccnc1)/C(=C/c1ccc(-c2ccc(Br)cc2)o1)S(=O)(=O)c1ccccc1	1.9	-0.3	35.4*	0.0
CC(C)c1ccc(CNC(=O)CSCc2ccccc2)cc1	12.8	0.3	11.4	0.6
COc1cc([N+](=O)[O-])ccc1-c1ccc(C(=O)Nc2cc(Cl)cc(Cl)c2)o1	-3.5	-0.9	3.6	0.0
Cc1cccc(N2C(=O)NC(=O)/C(=C\c3ccoc3)C2=O)c1	57.6*	-0.5	-3.8	0.2
SMILES	MITF inh	GPR151 ag	TEAD-YAP inh	FBW7 activator
O=C(COC(=O)c1cc(O)[nH]c(=O)c1)Nc1cc(C(F)(F)F)ccc1Cl	15.3	1.7	-1.3	0.2
CC1(C)CC(=O)C2=C(C1)Nc1nc(C(F)(F)F)nn1C2c1cccc(F)c1 (stereo not given)	-4.9	-1.0	9.9	0.0
COc1cc(Br)cc(/C=N/NC(=O)c2ccncc2)c1O	91.0*	-0.8	87.3*	-1.1
CNC(=O)/C(C#N)=C/c1c(Oc2cccc(C)c2C)nc2c(C)cccn2c1=O	8.0	-0.2	34.9*	0.1
CCn1c(-c2ccc(F)cc2)csc1=Nc1cc(OC)c(Cl)cc1OC	27.7	2.0	33.2*	-0.5
O=C(Cn1nnc(-c2ccccc2)n1)N/N=C/c1cc(Cl)ccc1O	57.3*	-0.4	-0.5	0.1
CCc1ccc(C(Nc2ccccn2)c2ccc3cccnc3c2O)cc1 (stereo not given)	27.7	0.7	84.0*	-1.1
COc1ccccc1OCC(=O)Nc1ncn[nH]1	11.2	-0.4	-10.8	-0.4
CCC(C)Oc1ccc(/C=C2/NC(=O)N(c3ccccc3)C2=O)cc1 (stereo not given)	2.1	-0.8	-9.3	-0.1
CCOC(=O)c1cc(CC)sc1NC(=O)C1CC(=O)N(c2ccc(OC)cc2)C1 (stereo not given)	-6.7	-1.7	-6.5	-0.3
Cc1ccsc1/C=C1\CCc2ccccc2C1=O	-3.2	-10.7	68.3*	-0.1
C/C(=N\NC(=O)c1cccc2ccccc12)c1ccc(F)cc1	4.8	3.3	27.1	-0.1
COCCNc1ccnc2c(-c3ccc(F)c(Cl)c3)cnn12	2.1	0.0	-0.6	1.9*
CC1=C(C(=O)NCCc2ccc(S(N)(=O)=O)cc2)C2(CCC(C)CC2)OC1=O (stereo not given)	18.8	-1.8	-7.2	2.0*
O=C(c1cc2nc(-c3ccc(Cl)c(Cl)c3)cc(C(F)(F)F)n2n1)N1CCN(Cc2ccccc2)CC1	25.9	-0.2	-2.4	0.3
O=C(CNS(=O)(=O)c1ccc(Br)cc1)N=Nc1c(O)[nH]c2ccccc12	8.8	1.7	8.3	0.2
C/C(N)=C(/C#N)C(=O)CSc1ccc(C)c(C)c1	-3.1	-1.2	36.2*	0.1
CCOc1ccc(-n2c(-c3ccc(OC)cc3)c[n+]3c2CCCCC3)cc1	-2.7	0.6	85.2*	-0.1
O=C(Nc1cccc(Cl)c1)N[C@H]1C[C@H]2C(=O)N[C@@H](CO)C(=O)N2C1	17.0	0.4	11.0	1.2
O=[N+]([O-])c1ccc2nc(CCCc3nc4ccc([N+](=O)[O-])cc4[nH]3)[nH]c2c1	5.4	-1.0	12.8	-0.3
O=C(Cn1cnc([N+](=O)[O-])c1[N+](=O)[O-])Nc1cc(Oc2ccccc2)cc([N+](=O)[O-])c1	15.8	0.3	42.4*	0.0
COc1ccc(CCNC(=O)c2ccc3c(=O)n(-c4ccc(F)cc4)c(=S)[nH]c3c2)cc1OC	-5.4	-0.7	7.1	0.0
COc1cccc(C2NC(=S)NC(c3ccccc3)=C2C(C)=O)c1 (stereo not given)	1.5	1.4	49.6*	-0.1
COc1ccc2cc(CN(Cc3ccccc3)C(=O)c3ccncc3)c(=O)[nH]c2c1	-7.1	0.8	51.4*	-0.3
COc1ccccc1C(=O)NC(=S)Nc1ccccc1[N+](=O)[O-]	0.6	-0.9	44.6*	0.0
O=[N+]([O-])c1c(N2CCCC2)cc(Cl)c2nonc12	-1.6	-1.8	32.9*	-0.1
CCOCCCNC(=O)Cn1ncc2c(=O)oc3ccc(C)cc3c21	-5.4	-0.2	1.5	-0.1
COc1ccccc1C(=O)NC(=S)NNC(=O)Cc1cccc2ccccc12	20.8	1.4	-11.7	0.4
Cc1nc(-c2ccc(F)cc2)cc(N2CCCCC2)n1	-1.4	-1.3	-3.8	-0.1
